Results as given in PubChem BioAssay (NCATS).
Inconclusive results are not listed. Activity calls are given as the source filed them. Calls follow the shape of the dose curve; as a rule, active = well fitted curve in the direction sought with a large enough effect; inconclusive = small, poorly fitted or top-dose-only effect, or another doubt; inactive = no such curve, though single readings can be large; an effect the other way counts as inactive or inconclusive.

Legend:
[1] = biological target: Metallo-beta-lactamase type 2 (Klebsiella pneumoniae) (UniProt C7C422); assay: qHTS to identify inhibitors of the New Delhi Metallo-beta-lactamase (NDM): assay validation screen against the NCATS LOPAC Collection (AID 1794843);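 also: nitrocefin turnover by NDM-1 measured as 485 nm absorbance at plateau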
Summary of the method: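 NDM-1 at 2 nM final in 50 mM HEPES pH 7.0 with 1 uM ZnSO4 and 0.01% Tween20 was preincubated with library compounds in DMSO. Nitrocefin (50 uM stock) was then added, and absorbance at 485 nm was read at the kinetic plateau.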

[2] = biological target: Glutathione peroxidase 1 (Homo sapiens) (UniProt P07203); assay: Primary qHTS Assay for Inhibitors of Recombinant Selenoprotein Glutathione Peroxidase 1 (GPX1) (AID 1845191); also: nearly all actives have a fitted effect of over 65% in size
Summary of the method: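 NADPH consumption tracked by fluorescence at 340/450 nm between t=0 and t=15 min, room temperature. Final mix: 10 nM GPX1, 100 nM glutathione reductase, 1 mM GSH, 0.5 mM NADPH, 0.5 mM cumene hydroperoxide, 0.01% BSA; 30 min compound–enzyme preincubation.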

[3] = biological target: Phospholipid hydroperoxide glutathione peroxidase GPX4 (Homo sapiens) (UniProt P36969); assay: Primary qHTS Assay for Inhibitors of Recombinant Selenoprotein Glutathione Peroxidase 4 (GPX4) (AID 1845192); also: nearly all actives have a fitted effect of over 65% in size
Summary of the method: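 NADPH consumption followed by fluorescence at 340/450 nm, t=0 and after 15 min at room temperature. Reaction started with cumene hydroperoxide (0.5 mM final) after 30 min compound–GPX4 preincubation; final 200 nM GPX4, 100 nM GR, 1 mM GSH, 0.5 mM NADPH.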

[4] = Quantitative High-Throughput drug screen in 47 multiple myeloma cell lines against the NCATS MIPE library collection: FR4_PLB cell viability assay (AID 1918924; also: nearly all actives have a fitted effect of over 35% in size)
Summary of the method: (§1)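 Myeloma cells (500 per well) were exposed to MIPE 4.0 compounds by pin transfer and incubated 48 hours at 37C, 5% CO2. Viability was read as ATP by CellTiter-Glo luminescence, normalised to DMSO (100%) and media-only (0%) wells.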

[5] = Quantitative High-Throughput drug screen in 47 multiple myeloma cell lines against the NCATS MIPE library collection: Delta47_JCRB cell viability assay (AID 1918925; also: nearly all actives have a fitted effect of over 45% in size; also: potency is read from the fitted curve at half-maximal effect)
Summary of the method: (§2)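 Primary qHTS used for cherry-picking: cells at 500/well, library compounds for 48 h (37C, 5% CO2), luminescent ATP assay.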

[6] = Quantitative High-Throughput drug screen in 47 multiple myeloma cell lines against the NCATS MIPE library collection: EJM_DSMZ cell viability assay (AID 1918926; also: nearly all actives have a fitted effect of over 30% in size; also: potency is read from the fitted curve at half-maximal effect)
Summary of the method: as §2

[7] = Quantitative High-Throughput drug screen in 47 multiple myeloma cell lines against the NCATS MIPE library collection: AMO1_DSMZ cell viability assay (AID 1918927; also: nearly all actives have a fitted effect of over 30% in size; also: potency is read from the fitted curve at half-maximal effect)
Summary of the method: as §2

[8] = Quantitative High-Throughput drug screen in 47 multiple myeloma cell lines against the NCATS MIPE library collection: ARP1_JJKsccF8 cell viability assay (AID 1918928; also: nearly all actives have a fitted effect of over 40% in size; also: potency is read from the fitted curve at half-maximal effect)
Summary of the method: (§3)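 Each line was plated at 500 cells/well and treated 48 h with library drugs. Viability came from CellTiter-Glo luminescence relative to DMSO and cell-free medium controls.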

[9] = Quantitative High-Throughput drug screen in 47 multiple myeloma cell lines against the NCATS MIPE library collection: ARD_JJKsccE7 cell viability assay (AID 1918929; also: potency is read from the fitted curve at half-maximal effect)
Summary of the method: as §2

[10] = Quantitative High-Throughput drug screen in 47 multiple myeloma cell lines against the NCATS MIPE library collection: KMM1_JCRB cell viability assay (AID 1918960); also: nearly all actives have a fitted effect of over 30% in size; also: potency is read from the fitted curve at half-maximal effect
Summary of the method: as §3

[11] = biological target: Luciferin 4-monooxygenase (Photinus pyralis) (UniProt P08659); assay: Primary firefly luciferase (FLuc) qHTS assay for identification of artifact compounds. (AID 1845220); conditions: outcome: dose series up to 54.1 µM; also: nearly all actives have a fitted effect of over 60% in size
Summary of the method: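 Compounds sat 15 min at room temperature with 10 uM luciferin and 10 uM ATP (pH 7.6 Tris acetate). Firefly luciferase (10 nM final) was then added, and luminescence was read 5 min later. Data normalized to no-enzyme and DMSO controls were Hill-fitted.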

[12] = system: Nanoluciferase (engineered Oplophorus gracilirostris luciferase); assay: Primary Nanoluciferase (NLuc) qHTS assay for identification of artifact compounds. (AID 1845222)
Summary of the method: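 Luminescence from secreted NLuc (filtered, 1:55-diluted S16 cell medium) read 5 min after Nano-Glo substrate; compounds preincubated 15 min, RT. Hill fits of inhibition normalized to DMSO and no-enzyme.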

[13] = Primary redox qHTS assay for identification of artifact compounds. (AID 1845223)
Summary of the method: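 Redox-cycling detection via DTT (250 uM final) oxidation coupled to Amplex Red (25 uM)/HRP (250 mU/mL) in HBSS. 15 min preincubation plus 30 min after DTT, room temperature. Ex/Em 525/598 nm; 4-parameter Hill fit against DMSO and 10 uM DA3003.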

[14] = Quantitative High-Throughput drug screen in 47 multiple myeloma cell lines against the NCATS MIPE library collection: Karpas620_DSMZ cell viability assay (AID 1918959); also: nearly all actives have a fitted effect of over 30% in size; also: potency is read from the fitted curve at half-maximal effect
Summary of the method: as §1

[15] = Viability counterscreen for agonist of constitutive androstane receptor (CAR) against the NCATS DSHEA and TCM libraries (AID 1794838);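 also: cells exposed to compound for 24 h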
Summary of the method: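 Cell viability, from CellTiter-Fluor fluorescence (405/540 nm), was scored after a 24 h, 37C exposure of HepG2 cells carrying CYP2B6 reporter and hCAR to test substances in presence of 0.75 uM PK11195.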

[16] = biological target: Nuclear receptor subfamily 1 group I member 3 (Homo sapiens) (UniProt Q14994); assay: Primary qHTS for agonist of constitutive androstane receptor (CAR) against the NCATS DSHEA and TCM libraries (AID 1794839);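 also: HepG2 cells expressing human CAR with a CYP2B6 reporter plus PK11195 antagonist; luciferase reporter luminescence read with ONE-Glo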
Summary of the method: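 Agonist mode in presence of hCAR antagonist PK11195 (0.75 µM final): test substances, 24 h, 37 °C, on HepG2-CYP2B6-hCAR cells. Same-well readouts: fluorescence viability, then ONE-Glo luminescence; CITCO as reference agonist.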

[17] = HepG2 viability counterscreen (readout 2: ATP content) against the NCATS DSHEA and TCM libraries (AID 1794840);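 also: HepG2 cells exposed to substances for about 24 h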
Summary of the method: (§4)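 Readout 1: cellular protease activity, GF-AFC substrate (25 uM final, 30 min, fluorescence 380/510 nm). Readout 2: ATP content by CellTiter-Glo luminescence after 30 min at RT. Both follow ~24 h exposure of HepG2 cells (1,000/well) to substances.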

[18] = HepG2 viability counterscreen (readout 1: protease activity) against the NCATS DSHEA and TCM libraries (AID 1794841);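 also: cells exposed to compounds for about 24 h before the protease read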
Summary of the method: as §4

[19] = Quantitative High-Throughput drug screen in 47 multiple myeloma cell lines against the NCATS MIPE library collection: Karpas417_ECACC cell viability assay (AID 1918961); conditions: Karpas417 myeloma viability, CellTiter-Glo ATP luminescence, 48 h; viability (% of DMSO): at 45.8 µM (top of the series); also: potency is read from the fitted curve at half-maximal effect
Summary of the method: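 CellTiter-Glo ATP luminescence gave viability after 48 h compound treatment at 37C of 500 multiple myeloma cells per well. Normalisation used DMSO-only wells as 100% and media-only wells as 0% viability; primary qHTS of approved and investigational drugs.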

[20] = Primary fluorescence-based thiol-reactive (MSTI) qHTS assay for identification of artifact compounds. (AID 1845221);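 also: thiol-reactive compounds lower the probe fluorescence signal; nearly all actives have a fitted effect of over 65% in size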
Summary of the method: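 MSTI probe at 4 uM final in 2% DMSO/PBS pH 7.4; compounds, 1 h at room temperature in dark. Fluorescence Ex/Em 525/598 nm, normalised to Acetyl-MSTI and MSTI, fitted to 4-parameter Hill.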

Measured: Potency

Phospholipid hydroperoxide glutathione peroxidase GPX4 (Homo sapiens), sequence (P36969 whole entry, looked up): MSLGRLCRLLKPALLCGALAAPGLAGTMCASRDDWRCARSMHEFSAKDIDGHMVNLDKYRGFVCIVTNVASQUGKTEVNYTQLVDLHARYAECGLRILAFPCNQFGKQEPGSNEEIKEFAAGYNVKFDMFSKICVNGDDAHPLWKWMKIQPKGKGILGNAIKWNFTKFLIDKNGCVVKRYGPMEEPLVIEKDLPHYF
Glutathione peroxidase 1 (Homo sapiens), sequence (P07203 whole entry, looked up): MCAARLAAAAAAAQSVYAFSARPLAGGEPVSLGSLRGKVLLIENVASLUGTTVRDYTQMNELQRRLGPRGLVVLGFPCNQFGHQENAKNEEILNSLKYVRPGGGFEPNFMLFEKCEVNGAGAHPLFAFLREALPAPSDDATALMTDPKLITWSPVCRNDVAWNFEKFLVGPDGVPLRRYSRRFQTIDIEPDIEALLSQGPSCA
Metallo-beta-lactamase type 2 (Klebsiella pneumoniae), sequence (C7C422 whole entry, looked up): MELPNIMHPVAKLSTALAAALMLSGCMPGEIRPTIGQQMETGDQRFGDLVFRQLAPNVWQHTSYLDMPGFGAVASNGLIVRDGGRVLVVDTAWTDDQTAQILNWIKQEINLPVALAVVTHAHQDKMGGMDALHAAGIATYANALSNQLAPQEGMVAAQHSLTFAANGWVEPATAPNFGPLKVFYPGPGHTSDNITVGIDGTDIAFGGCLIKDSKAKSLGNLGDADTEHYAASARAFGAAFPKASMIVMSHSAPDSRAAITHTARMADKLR
Nuclear receptor subfamily 1 group I member 3 (Homo sapiens), sequence (Q14994 whole entry, looked up): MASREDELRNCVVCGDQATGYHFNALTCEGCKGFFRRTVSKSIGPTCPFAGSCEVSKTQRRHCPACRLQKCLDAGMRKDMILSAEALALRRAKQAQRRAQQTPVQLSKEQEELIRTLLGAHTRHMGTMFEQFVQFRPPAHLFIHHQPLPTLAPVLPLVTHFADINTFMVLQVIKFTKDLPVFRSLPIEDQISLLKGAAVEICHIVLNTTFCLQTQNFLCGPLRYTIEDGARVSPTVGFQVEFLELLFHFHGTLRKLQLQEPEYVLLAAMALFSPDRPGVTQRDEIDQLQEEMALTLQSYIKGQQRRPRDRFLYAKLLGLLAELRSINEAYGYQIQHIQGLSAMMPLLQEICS

NCCS(=O)(=O)O
inactive: [1] | [2] | [3] | [4] | [5] | [6] | [7] | [8] | [9] | [10]

Cc1cc(C(C)(C)C)c(O)c(C)c1CC1=NCCN1
not listed: [4] | [5] | [15] | [16] | [17] | [18] | [19] | [20]
inactive: all other assays above

CCC1(C)CC(=O)NC1=O (stereo unspecified)
inactive: [1] | [2] | [3] | [6] | [7] | [8] | [14] | [10]
active: [9] 0.0037 µM

O=c1c(O)c(-c2ccc(O)c(O)c2)oc2cc(O)cc(O)c12
inactive: [15] | [16] | [17] | [18] | [1] | [2]
active: [5] 11.8 µM | [6] 20.9 µM | [19] 0.0166 µM

O=C1N(c2ccccc2)c2ccccc2C1(Cc1ccncc1)Cc1ccncc1
inactive: [1] | [2] | [3] | [5] | [7] | [8] | [14] | [10]

CC(C)C(=O)Nc1ccc([N+](=O)[O-])c(C(F)(F)F)c1
active: [5] 3.32 µM | [6] 1.48 µM | [7] 4.69 µM | [9] 18.7 µM | [14] 1.05 µM | [10] 18.7 µM
inactive: [1] | [2] | [3] | [8]

CCCNCC(O)COc1ccccc1C(=O)CCc1ccccc1 (stereo unspecified)
inactive: [1] | [2] | [3] | [4] | [8]

O=C(c1ccc(F)cc1)C1CCN(CCn2c(=O)[nH]c3ccccc3c2=O)CC1
not listed: [5] | [9] | [15] | [16] | [17] | [18] | [19]
inactive: all other assays above

NC12CC3CC(CC(C3)C1)C2
inactive: [1] | [2] | [3] | [4]

Clc1ccc2c(c1)C(N1CCNCC1)=Nc1ccccc1O2
inactive: [1] | [2] | [3] | [11] | [20] | [12] | [13] | [6] | [14] | [10]

Cc1cn([C@H]2C=C[C@@H](CO)O2)c(=O)[nH]c1=O
active: [19] 0.0108 µM
inactive: [1] | [2] | [3] | [6] | [7] | [8] | [9] | [14] | [10]

NC(=O)NO
inactive: [1] | [2] | [3]
active: [5] 2.35 µM | [6] 0.526 µM | [7] 4.69 µM | [8] 2.96 µM | [9] 0.235 µM | [14] 3.72 µM | [10] 0.235 µM | [19] 1.48 µM

CC(=O)OCC(CCn1cnc2cnc(N)nc21)COC(C)=O
inactive: [1] | [2] | [3] | [5] | [6] | [7] | [8] | [9] | [14]

CN1CCC(=C2c3ccccc3CC(=O)c3sccc32)CC1
active: [6] 20.9 µM | [7] 16.6 µM
inactive: [1] | [2] | [3] | [8] | [9] | [19]

CS(=O)(=O)Nc1ccc([N+](=O)[O-])cc1Oc1ccccc1
inactive: [1] | [2] | [3] | [4] | [6] | [7] | [14] | [10]
active: [8] 11.8 µM

CCOC(=O)Nc1ccc(NCc2ccc(F)cc2)nc1N
inactive: [1] | [2] | [3] | [6] | [8] | [19]
active: [7] 18.7 µM | [9] 18.7 µM | [14] 20.9 µM

COc1ccc(C2CNC(=O)C2)cc1OC1CCCC1 (stereo unspecified)
inactive: [1] | [2] | [3] | [4] | [6] | [7] | [8] | [9] | [14] | [19]

CN1C2CCC1CC(OC(=O)C(CO)c1ccccc1)C2 (stereo unspecified)
inactive: [1] | [2] | [3] | [6] | [7] | [8] | [9] | [14] | [10]

CN(CCOc1ccc(NS(C)(=O)=O)cc1)CCc1ccc(NS(C)(=O)=O)cc1
inactive: [1] | [2] | [3] | [4] | [6] | [7] | [8] | [9] | [14] | [10] | [19]

O=C1c2c(O)ccc(O)c2C(=O)c2c(NCCNCCO)ccc(NCCNCCO)c21
inactive: [1] | [2] | [3]
active: [6] 0.833 µM | [7] 0.935 µM | [8] 0.469 µM | [9] 20.9 µM | [14] 5.26 µM | [10] 4.18 µM | [19] 16.6 µM
